Experiment in all cases: Primary qHTS to identify gynecologic anti-cancer compounds using libraries of approved drugs and bioactive compounds (AID 1345084); also: nearly all actives have a fitted effect of over 55% in size
What all share (conditions): Gynecologic cancer cell panel viability, ATPlite luminescence, 48 h; series mostly up to 57.5 µM
(In general: In qHTS, concentration-response curves come from the screen itself.)

One assay has as its system SKOV3. Summed up: (§1)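 Cells, 1,000 per well, were allowed to settle for 16 h at 37 C before compound addition. Five concentrations were tested for 48 h, and viability was read by ATPlite luminescence after 15 min at room temperature.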
For another assay, the system named is Tov-21-G. Summed up: as §1
The subject of another assay is Tov112D. Summed up:
as §1

Results filed as inconclusive are left out. Activity calls are given as the source filed them. Calls follow the shape of the dose curve; as a rule, active = well fitted cell-killing curve with a large enough effect; inconclusive = small, poorly fitted or top-dose-only effect, or effect the other way; inactive = flat fitted curve, though single readings scatter.
Potency is read from the fitted curve at half-maximal effect.

For `CCc1c(Cl)c(O)c(Cl)c(O)c1C(=O)O[C@H]1[C@H](O)[C@H](OC)[C@H](OC/C2=C\C=C\C[C@H](O)/C(C)=C\[C@H](CC)[C@@H](O[C@@H]3OC(C)(C)[C@@H](OC(=O)C(C)C)[C@H](O)[C@@H]3O)/C(C)=C/C(C)=C/C[C@@H]([C@@H](C)O)OC2=O)O[C@@H]1C`, the Potency result with SKOV3, in the assay on Tov-21-G and in the assay on Tov112D was “inactive” each time.
As to `CN(C)C(=O)Nc1cc(-c2ccccc2)ccc1N(C)C`, the Potency entry in the assay with SKOV3, in the assay on Tov-21-G and in the assay with Tov112D was “inactive” throughout.
In the case of `O=C(Nc1ccn(Cc2ccc(O)cc2C(F)(F)F)n1)c1c(F)cccc1F`, the Potency entry with SKOV3, with Tov-21-G and with Tov112D was “inactive” throughout.
With `CS(=O)(=O)Nc1ccc2oc3c(OC(F)F)ccc(C(=O)Nc4c(Cl)cncc4Cl)c3c2c1`, the Potency entry in the assay on SKOV3, in the assay on Tov-21-G and with Tov112D was “inactive” in each case.
Regarding `C=C1CC[C@@H](O)[C@]2(C)C[C@H]3OC(=O)C(=C)[C@H]3CC12` (some centres not stated), the Potency result in the assay with SKOV3, with Tov-21-G and in the assay with Tov112D was “inactive” each time.
Turning to `O=C(NCc1nc2ccccc2c(=O)n1-c1ccc(F)cc1)Nc1ccc(Cl)c(C(F)(F)F)c1`, the Potency result in the assay with SKOV3, in the assay with Tov-21-G and with Tov112D was “inactive” each time.
Turning to `COc1cc2ncnc(Nc3ccc(F)c(Cl)c3)c2cc1O`, the Potency result in the assay with SKOV3, in the assay with Tov-21-G and with Tov112D was “inactive” each time.
Regarding `COc1ccccc1N1CCN(CC[C@@](C)(C(=O)C2CCCCC2)c2ccccc2)CC1`, the Potency entry with SKOV3, in the assay on Tov-21-G and in the assay with Tov112D was “inactive” in each case.
In the case of `CCC(C)C(=O)OC1C(C)C2(O)C(C=C(CO)CC3(O)C(=O)C(C)=CC32)C2C(C)(C)C12OC(=O)C(C)C` (configuration not stated), the Potency result in the assay on SKOV3, in the assay on Tov-21-G and with Tov112D was “inactive” throughout.
As for `COC1CC(O[C@H]2CC[C@]3(C)C4CC[C@]5(C)C(C6=CC(=O)OC6)=CCC56OC46CC[C@@H]3C2)OC(C)C1O[C@@H]1O[C@H](CO[C@@H]2O[C@H](CO)[C@@H](O)[C@H](O)[C@H]2O)[C@@H](O)[C@H](O)[C@H]1O` (some centres not stated), the values for the Potency in the assay with SKOV3, in the assay with Tov-21-G and with Tov112D were 3.16 µM (active), 2.24 µM (active) and 2 µM (active), respectively.
Consider `CC[C@H]1CN(c2nc(N)c(C(N)=O)nc2Cl)CCN1C1CCN(Cc2ccc(Cl)cc2)CC1`, for which the Potency entry in the assay on SKOV3, with Tov-21-G and in the assay on Tov112D was “inactive” in each case.
Turning to `CC(=O)O[C@H]1CC[C@]2(C)[C@H]3CC[C@]4(C)Oc5oc(C)cc(=O)c5C[C@H]4[C@]3(C)CC[C@H]2C1(C)C`, the Potency result in the assay with SKOV3, in the assay on Tov-21-G and in the assay with Tov112D was “inactive” throughout.
Turning to `COC1=CC(=O)O/C1=C(/OC)[C@@H]1O[C@H]1c1ccccc1`, the Potency result in the assay with SKOV3, in the assay with Tov-21-G and in the assay on Tov112D was “inactive” throughout.
For `CN1CC[C@@H](c2c(O)cc(O)c3c(=O)cc(-c4ccc(C(F)(F)F)cc4Cl)oc23)[C@@H]1CO`, the Potency entry in the assay on SKOV3, with Tov-21-G and in the assay on Tov112D was “inactive” throughout.
On to `CN(C)[C@@H]1CCc2[nH]c3ccc(NC(=O)c4ccc(F)cc4)cc3c2C1`, for which the Potency entry in the assay on SKOV3, with Tov-21-G and with Tov112D was “inactive” in each case.
In the case of `O=C(Nc1cc(C(F)(F)F)ccc1N1CCCCC1)c1ccncc1`, the Potency result in the assay on SKOV3, in the assay on Tov-21-G and in the assay with Tov112D was “inactive” in each case.
`Cc1c(C2=CCN(C(=O)N(C)C(C)C)CC2)nnn1-c1cccnc1F`: the Potency entry with SKOV3, in the assay with Tov-21-G and in the assay on Tov112D was “inactive” in each case.
Consider `CC(=O)NC[C@H]1CN(c2ccc(N3CCSCC3)c(F)c2)C(=O)O1`, for which the Potency entry in the assay with SKOV3, in the assay with Tov-21-G and with Tov112D was “inactive” each time.
On to `COc1ccc(NC(=O)c2ccc(C(=N)N(C)C)cc2)c(C(=O)Nc2ccc(Cl)cn2)c1`, for which the Potency result with SKOV3, with Tov-21-G and with Tov112D was “inactive” throughout.
As for `Cc1ccc(N2CCN(CCC3NC(=O)c4ccccc43)CC2)cc1C` (configuration not stated), the Potency entry in the assay with SKOV3, with Tov-21-G and with Tov112D was “inactive” each time.
Regarding `Cn1nc(-c2ccc(C(F)(F)F)cc2)nc2c(=O)n(C)c(=O)nc1-2`, the Potency in the assay with SKOV3 is 17.8 µM (active); in the assay on Tov-21-G it was 12.6 µM (active); with Tov112D it was 7.94 µM (active).
The corresponding values for `O[C@@](Cc1ncc(CC2(C(F)(F)F)CC2)[nH]1)(c1ccc(-n2cccn2)cc1)C(F)(F)F` are “inactive”, “inactive” and “inactive”.
The corresponding values for `Clc1ncoc1-c1c[nH]c2ccccc12` are “inactive”, “inactive” and “inactive”.
The corresponding values for `Nc1nc(OCc2cc(Br)cs2)c2[nH]cnc2n1` are “inactive”, “inactive” and “inactive”.
Take `COc1cccc(N2CCN(C3=Nc4c(F)cccc4[C@H](CC(=O)O)N3c3cc(C(F)(F)F)ccc3OC)CC2)c1`: the Potency entry in the assay with SKOV3, in the assay on Tov-21-G and in the assay on Tov112D was “inactive” in each case.
`Cc1sc2c(c1C)C(c1ccc(Cl)cc1)=N[C@H](CC(=O)NCCCCNC(=O)COc1cccc3c1C(=O)N([C@H]1CCC(=O)NC1=O)C3=O)c1nnc(C)n1-2`: the Potency entry in the assay with SKOV3 and with Tov112D was “inactive” in each case. Further, in the assay with Tov-21-G, the Potency is 1.78 µM (active).
For `Cc1cc(C)cc(-c2cnc3cc(Cl)c(-c4cccc(O)c4)cc3c2OCCCN)c1`, the Potency result in the assay with SKOV3, in the assay on Tov-21-G and in the assay on Tov112D was “inactive” in each case.
Consider `CC12CCC3C1C(c1c(cc(O)c(C(=O)c4ccccc4)c1O)O2)C3(C)C` (configuration not stated), for which the Potency result with SKOV3, in the assay with Tov-21-G and in the assay on Tov112D was “inactive” each time.
In the case of `CC1(C)OC[C@H](NC(=O)Nc2ccc(Br)cc2Br)[C@H](c2ccccc2)O1`, the Potency entry in the assay with SKOV3, in the assay with Tov-21-G and in the assay on Tov112D was “inactive” throughout.

The record behind these values is PubChem BioAssay (NCATS).
